Experimental data as given in PubChem BioAssay AID540254 (Southern Research Specialized Biocontainment Screening …, 2011).
Out of some 1,800 compounds screened, fewer than 10 were called active. The rule behind the calls is not given here. The list is a sample of the results. Results with a measured potency or affinity are listed apart.

Assay: antiviral activity against H1N1 influenza, dose response, cell-based, strain KY180 (AID 540254)
Settings: H1N1 KY180 influenza antiviral cell-based screen; series mostly up to 40 µM
In the case of `Cc1cccc2sc(NNC(=O)c3ccc(S(=O)(=O)N4CCc5ccccc5C4)cc3)nc12`, the outcome is reported as “inactive”.
For `CCOc1ccc(C(=S)NC2CCCCC2)cc1OC`, the outcome was “inactive”.
In the case of `c1ccc2[nH]c(CSc3nc4ccccc4o3)nc2c1`, the outcome is reported as “inactive”.
For `CCCCOC(=O)Nc1ccc(S(=O)(=O)Nc2cc(C)nc(C)n2)cc1`, the outcome was “inactive”.
With `Cc1cc(C(=O)N/N=C/c2c(C)[nH]n(-c3ccccc3)c2=O)n[nH]1` the outcome was “inactive”.
For `C=CCOc1cccc(/C=N/NC(=O)CC(=O)NC2CCCCC2)c1`, the outcome was “inactive”.
In the case of `O=C(CSc1n[nH]c(-c2ccccn2)n1)Nc1cccc(Cl)c1`, the outcome is reported as “inactive”.
In the case of `CN(C)CCCNC(=O)c1ccc(-c2cc(O)c3ncccc3c2)cc1`, the outcome is reported as “inactive”.
With `Oc1ccc(N=Nc2c(O)ccc3ccccc23)cc1` the outcome was “inactive”.
For `CC1=NN(c2ccc(C)cc2)C(=O)/C1=C\C=C\c1ccccc1`, the outcome was “inactive”.
In the case of `Cc1ccc(C(=O)N/C(=C\c2cccc([N+](=O)[O-])c2)C(=O)NCc2ccncc2)cc1`, the outcome is reported as “inactive”.
In the case of `CN(C)S(=O)(=O)c1ccc(NC(=O)CSc2ncnc3ccccc23)cc1`, the outcome is reported as “inactive”.
In the case of `Cc1ccc(S(=O)(=O)C2(C(=O)NCc3ccc4c(c3)OCO4)CC2)cc1`, the outcome is reported as “inactive”.
With `O=C(Cn1cnc([N+](=O)[O-])n1)N/N=C/c1ccccc1O` the outcome was “inactive”.
In the case of `Clc1cc2cccnc2c2ncccc12`, the outcome is reported as “inactive”.
With `O=C(N/N=C(\Cc1ncc[nH]1)c1ccccc1)c1ccncc1` the outcome was “inactive”.
With `CCOC(=O)Cc1nnc(NC(=O)C(CC)Sc2nncn2C)s1` (stereo not drawn) the outcome was “inactive”.
In the case of `Cc1ccc(NC(=O)COc2cccc3ccc(C)nc23)c(Br)c1`, the outcome is reported as “inactive”.
For `COc1cccc(N=Nc2ccc3ccccc3c2O)c1`, the outcome was “inactive”.
With `Cn1c(SCC(=O)NC2CC2)nnc1-c1ccccn1` the outcome was “inactive”.
With `COc1cc(O)c(/C=N/NC(=O)c2ccncc2)c(OC)c1[N+](=O)[O-]` the outcome was “inactive”.
For `COC(=O)c1c(C)oc2ccc(N(C(=O)c3ccncc3)S(=O)(=O)c3ccc4ccccc4c3)cc12`, the outcome was “inactive”.
For `CC(=NNC(=S)N1CC2CCC(CC2)C1)c1nccs1`, the outcome was “inactive”.
For `CCOc1cccc(/C=N/NC(=O)c2cccnc2)c1O`, the outcome was “inactive”.
With `O=C(N/N=C/c1cc(O)ccc1Br)c1cccnc1` the outcome was “inactive”.
With `COc1cccc2c(=O)n(CC(=O)Nc3ccc(F)cc3F)ccc12` the outcome was “inactive”.
For `CC(c1ccccc1)n1c(CO)nc2ccccc21` (stereo not drawn), the outcome was “inactive”.
For `O=C(Nc1nc(-c2ccccn2)cs1)c1ccco1`, the outcome was “inactive”.
In the case of `O=C1/C(=C/c2ccc(O)c(O)c2)SC(=S)N1Nc1ccccc1`, the outcome is reported as “inactive”.
In the case of `CN1CCN(c2ccc(N)cc2)CC1`, the outcome is reported as “inactive”.
With `COC(=O)Cn1c(=O)c2c(nc3n2CC(C)CN3c2ccc(C)c(C)c2)n(C)c1=O` (stereo not drawn) the outcome was “inactive”.
With `CCCNC(=O)COC(=O)/C=C/c1ccco1` the outcome was “inactive”.
For `CC(C)CCNC(=O)CCC(=O)NNc1nc2ccccc2c2nc(-c3ccccc3)nn12`, the outcome was “inactive”.
In the case of `CCOc1ccc(NS(=O)(=O)c2ccc(NS(=O)(=O)c3ccc(SC)cc3)cc2)cc1`, the outcome is reported as “inactive”.
With `COc1ccc(C(C)=O)cc1COC(=O)[C@H](Cc1ccccc1)NC(=O)c1ccco1` the outcome was “inactive”.
With `CC(C)CC(C(=O)OCC(=O)Nc1ncc(Cl)cc1Cl)N1C(=O)c2ccccc2C1=O` (stereo not drawn) the outcome was “inactive”.
In the case of `CCN1/C(=C/c2ccc3cc(C)cc(C)c3[n+]2CC)Sc2cc(C)ccc21`, the outcome is reported as “inactive”.
In the case of `Cc1ccc(O)c(N=NC2=C(O)CC(C)(C)CC2=O)c1`, the outcome is reported as “inactive”.
For `Cc1cc2cc(CNC(=O)NC3CCCCC3)ccc2n1C`, the outcome was “inactive”.
With `COc1ccc(C(=O)N/N=C(\C)c2ccccn2)cc1OC` the outcome was “inactive”.
In the case of `Cc1ccc(NCCCn2cnc(C(=O)Nc3ccc(C)c(C)c3)n2)cc1C`, the outcome is reported as “inactive”.
With `COC(=O)c1cc(S(=O)(=O)N2CCCCCC2)c[nH]1` the outcome was “inactive”.
For `O=C(O)c1ccc(N2C(=O)/C(=C/c3ccc(-c4ccc([N+](=O)[O-])cc4)o3)C=C2c2ccccc2)cc1`, the outcome was “inactive”.
In the case of `O=C(N/N=C/c1cc([N+](=O)[O-])ccc1O)c1cccc(N2CCCC2=O)c1`, the outcome is reported as “inactive”.
With `O=C(NCc1ccccn1)C(=O)N/N=C/c1ccccc1O` the outcome was “inactive”.
With `CCCN1C(=O)/C(=C2\SC(N3CCCCC3)=NC2=O)c2ccccc21` the outcome was “inactive”.
In the case of `CCN(Cc1ccccc1)c1ccc(N=Nc2nn(C)c(C)c2[N+](=O)[O-])cc1`, the outcome is reported as “inactive”.
For `CCOC(=O)N1CCN(c2c(NCCc3ccccc3)c(=O)c2=O)CC1`, the outcome was “inactive”.
With `CCOc1ccc(-n2c(SCC(=O)Nc3ccccc3C)n[nH]c2=O)cc1` the outcome was “inactive”.
In the case of `COc1cc(C=O)ccc1OCC(=O)Nc1ccc2c(c1)OCO2`, the outcome is reported as “inactive”.
In the case of `CC1=NN(c2ccccc2)C(=O)/C1=C/c1c(O)n(-c2ccc(F)cc2)[nH]c1=O`, the outcome is reported as “inactive”.
With `Cc1cc(C)cc(N2C(=O)C3NN=C(C(=O)OCc4ccccc4)C3C2=O)c1` (stereo not drawn) the outcome was “inactive”.
For `O=C1CCC(=O)N1CCC(c1ccc(F)cc1)c1ccco1` (stereo not drawn), the outcome was “inactive”.
For `CN(C)c1ccc(N=Cc2ccco2)cc1`, the outcome was “inactive”.
In the case of `COc1cccc(C(=O)O/N=C(\N)c2ccncc2)c1`, the outcome is reported as “inactive”.
With `Cc1ccc(NC(=O)N2CCCCCC2)cc1C` the outcome was “inactive”.
With `CCN(CC)CCN1C(=O)c2oc3ccc(F)cc3c(=O)c2C1c1ccncc1` (stereo not drawn) the outcome was “inactive”.
In the case of `CN(CC(=O)NCc1ccccn1)S(=O)(=O)c1ccc(Br)cc1`, the outcome is reported as “inactive”.
For `CC(=O)Nc1cccc(NC(=O)CSc2nn3c(=O)c(C)nnc3s2)c1`, the outcome was “inactive”.
In the case of `Cc1ccn(CC(=O)N/N=C/c2cc([N+](=O)[O-])ccc2O)n1`, the outcome is reported as “inactive”.
With `Cc1cccc(NC(=O)CCN2C(=O)c3ccccc3S2(=O)=O)c1C` the outcome was “inactive”.
For `O=C(CN1C(=O)C2CCCCC2C1=O)Nc1nc(-c2ccccn2)cs1` (stereo not drawn), the outcome was “inactive”.
With `Cc1c(N=Nc2c(O)n(Cc3ccccc3)c(=O)[nH]c2=O)c(=O)n(-c2ccccc2)n1C` the outcome was “inactive”.
For `C=CC(=O)Nc1ccc(N(C)c2ccnc(Nc3ccc(N4CCN(C)CC4)cc3)n2)cc1`, the outcome was “inactive”.
With `CC(=O)N(Cc1ccc(F)cc1)C1=C(NCCc2ccccc2)C(=O)c2ccccc2C1=O` the outcome was “inactive”.
With `O=C(O)c1ccc(N=Nc2c(O)ccc3ncccc23)cc1` the outcome was “inactive”.
For `Cc1nc2sccn2c(=O)c1S(=O)(=O)Nc1cccc(Cl)c1C`, the outcome was “inactive”.
With `CC(=NNC(=S)N1CC2CCC(CC2)C1)c1ccncn1` the outcome was “inactive”.
With `Clc1ccc(OCc2nc(-c3ccncc3)no2)c(Br)c1` the outcome was “inactive”.
In the case of `CN1C(=O)/C(=C/c2cc(N=Nc3ccccc3)ccc2O)SC1=S`, the outcome is reported as “inactive”.
With `O=C(CSc1ccc(-c2ccccn2)nn1)Nc1ccc(F)c(F)c1` the outcome was “inactive”.
In the case of `COc1ccc(N2CCN(C(=O)CCC(=O)N3CCOc4ccc(Cl)cc43)CC2)cc1`, the outcome is reported as “inactive”.
In the case of `Cc1ccc2ccc3cccnc3c2n1`, the outcome is reported as “inactive”.
With `Cc1noc(/C=C/N(C)C)c1S(=O)(=O)N1CCCC(C(=O)NC2CCCCC2)C1` (stereo not drawn) the outcome was “inactive”.
With `COc1ccc(N=Nc2cc(OC)c(N)cc2OC)cc1` the outcome was “inactive”.
For `O=C(NC(=S)NNC(=O)c1ccccc1O)c1ccco1`, the outcome was “inactive”.
With `CC1COCC(C)N1C1=C(Cl)C(=O)c2ccccc2C1=O` (stereo not drawn) the outcome was “inactive”.
With `COc1ccccc1N1CCN(C2CCCN(C(=O)c3cccc(-c4ccco4)c3)C2)CC1` (stereo not drawn) the outcome was “inactive”.
For `Clc1ccc(-c2ccc(-c3nn4c(-c5ccco5)nnc4s3)o2)cc1`, the outcome was “inactive”.
For `CCCCCn1cnc2c(sc3nc4c(cc32)CSC(C)(C)C4)c1=O`, the outcome was “inactive”.
In the case of `CCN(CC)C(=O)C1CCCc2c1[nH]c1ccc(Cl)cc21` (stereo not drawn), the outcome is reported as “inactive”.
In the case of `CC(NC(=O)C(=O)NN=C1CCCCCCC1)c1ccccc1` (stereo not drawn), the outcome is reported as “inactive”.
For `COc1ccc(NC(=O)CSc2n[nH]c(-c3ccccn3)n2)cc1`, the outcome was “inactive”.
In the case of `O=C(N/N=C/c1c(O)n(C2CC2)c(=S)[nH]c1=O)c1ccccc1O`, the outcome is reported as “inactive”.
For `Cc1ccc(NC(=O)CSc2nnc(C)c(=O)n2N)c(C)c1`, the outcome was “inactive”.
With `Cc1ccc(CN2CCC(n3nccc3NC(=O)CCCc3ccccc3)CC2)o1` the outcome was “inactive”.
In the case of `O=C1CCCN1CC(=O)N1CCCC(N2CCN(c3cccc(Cl)c3)CC2)C1` (stereo not drawn), the outcome is reported as “inactive”.
With `CCNC(=O)CC1C(=O)N(c2ccc(F)cc2)C(=O)N1Cc1ccc(OC)cc1` (stereo not drawn) the outcome was “inactive”.
In the case of `O=C1C=C(c2c(O)ccc3ccccc23)c2ccccc2C1=O`, the outcome is reported as “inactive”.
For `CCOC(=O)C1=C(C)n2c(s/c(=C/c3cccc([N+](=O)[O-])c3)c2=O)=NC1c1ccc(O)c(OC)c1` (stereo not drawn), the outcome was “inactive”.
For `CCC(C(=O)N/N=C(\C)c1cccnc1)c1ccccc1` (stereo not drawn), the outcome was “inactive”.
For `CN(CCCC(=O)O)c1ccc(N=Nc2ccc([N+](=O)[O-])cc2)cc1`, the outcome was “inactive”.
In the case of `COc1cccc(C(=O)NN2c3ccccc3CCc3ccccc32)c1`, the outcome is reported as “inactive”.
For `N#C/C(=C/c1cn(-c2ccccc2)nc1-c1cccc(OCc2ccc(F)cc2)c1)C(=O)NCCCn1ccnc1`, the outcome was “inactive”.
With `CC1NC(=O)NC1CCCCCC(=O)Nc1ccc(F)c(Cl)c1` (stereo not drawn) the outcome was “inactive”.
For `CCOC(=O)C(C(C)=O)c1c(Br)c(O)c(O)c2c(C(=O)c3ccc(C)cc3)coc12` (stereo not drawn), the outcome was “inactive”.
For `Cc1ccc(-n2c(SCC(=O)NCc3ccco3)nc3c([nH]c4ccccc43)c2=O)cc1`, the outcome was “inactive”.
For `CC(C)CC1Nc2ncnc(N3CCN(c4ccccc4)CC3)c2N(Cc2ccccc2)C1=O` (stereo not drawn), the outcome was “inactive”.
With `C[C@@H](C(=O)Nc1nc(-c2ccccn2)cs1)N1C(=O)C2CCCCC2C1=O` (stereo partly drawn) the outcome was “inactive”.
For `COc1ccc(C2(c3ccc(OC)cc3)NC(=O)N(CC(=O)Nc3ccc(OC(F)F)cc3)C2=O)cc1`, the outcome was “inactive”.
For `Cn1nc(CC(=O)NC2CCCCCC2)c2ccccc2c1=O`, the outcome was “inactive”.
With `O=C(CCS(=O)(=O)c1ccc(F)cc1)Nc1nc(-c2ccccn2)cs1` the outcome was “inactive”.
In the case of `COc1ccc(C2C(C#N)=C(N)Nc3onc(C(C)(C)C)c32)c(OC)c1` (stereo not drawn), the outcome is reported as “inactive”.
For `Oc1cccc(/C=N/NC(=S)Nc2cccnc2)c1O`, the outcome was “inactive”.
With `CCOC(=O)c1c(C)[nH]c(C(=O)N/N=C/c2cc([N+](=O)[O-])ccc2O)c1C` the outcome was “inactive”.
With `Cc1[nH]c2ccccc2c1C(c1ccccn1)c1c(C)[nH]c2ccccc12` the outcome was “inactive”.
In the case of `Cc1[nH]c2ccccc2c1SCC(=O)N1CCOCC1`, the outcome is reported as “inactive”.
For `Cc1ccc(S(=O)(=O)NCc2ccc3c(c2)cc(C)n3C)cc1`, the outcome was “inactive”.
